p53 PUMA act: mutant p53 pathway reactivation; 28,000 tested, 1.5% active; activation, % at 9.98 µM; SW480 PUMA-promoter luciferase; in the data active = activation above about 52%; inconclusive = no clear call, values can overlap the other calls
ID4 SMM: binders of human ID4 protein | P47928 | small molecule microarray, Flag-ID4 binding, fluorescence F/B | calls only | 31,000 tested, 1.2% active | AID 624137; call rule not given here;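 note: a binder raises fluorescence above local background on the spot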
Target sequence (P47928 whole entry, looked up): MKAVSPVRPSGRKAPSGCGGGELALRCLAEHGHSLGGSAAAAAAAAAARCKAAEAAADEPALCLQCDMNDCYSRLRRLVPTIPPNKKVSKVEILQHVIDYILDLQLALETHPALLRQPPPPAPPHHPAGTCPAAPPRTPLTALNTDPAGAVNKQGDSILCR
Hits are given with their value; 0 = inactive; ? = inconclusive; - = no result given; + = active, no number. An excerpt weighted towards active compounds, which were near 2.2% of everything screened.

SMILES	p53 PUMA act	ID4 SMM
NCCNc1ccc([N+](=O)[O-])c(NCCO)c1	0	+
CC1(C)Cc2nc3nc(SCC(=O)Nc4ccccc4)n(-c4ccccc4)c(=O)c3cc2CO1	0	0
O=c1[nH]c2ccccc2c(=O)n1CCCO	0	0
CN1/C(=C\C=C2\C(=O)Oc3ccccc3C2=O)C(C)(C)c2ccccc21	105	0
Cc1[nH]c2ccccc2c1C(=O)CSc1nc2ccccc2o1	0	0
C[C@@H]1CN([C@H](C)CO)C(=O)Cc2cc(NC(=O)Nc3ccc(C(F)(F)F)cc3)ccc2O[C@H]1CN(C)C(=O)NC1CCCCC1	0	0
NS(=O)(=O)c1ccc(N=C2NC(=O)C(CC(=O)Nc3ccccc3)S2)cc1 (stereo not given)	0	0
Cc1[nH]c(=S)[nH]c(=O)c1Cc1ccc(C(=O)O)o1	0	+
C/C=C/c1ccc2c(c1)O[C@H](CN(C)S(=O)(=O)c1ccccc1OC)[C@H](C)CN([C@@H](C)CO)S2(=O)=O	0	+
CCOC(=O)c1ccc(COC(=O)c2cc3ccccc3cc2O)o1	0	0
Cc1ccc(NS(=O)(=O)c2cccc(C(=O)Nc3ccccc3C(=O)O)c2)cc1	0	+
COc1ccc2c(=O)c(-c3ccc(OC)c(OC)c3)coc2c1	124	0
C[C@@H]1CN([C@@H](C)CO)C(=O)c2cc(C#C[C@@H](C)O)cnc2O[C@H]1CN(C)Cc1cccc(F)c1	-	0
C[C@@H]1CCCCO[C@@H](CN(C)C)[C@@H](C)CN([C@H](C)CO)C(=O)c2cc(NC(=O)Nc3ccccc3)ccc2O1	0	0
O=[N+]([O-])c1ccc(OCCCSc2ncccn2)cc1	56.7	0
Cc1noc(C)c1NC(=O)Nc1cccc2c1O[C@@H](CN(C)S(=O)(=O)c1ccc(Cl)cc1)[C@H](C)CN([C@H](C)CO)C2=O	0	0
Cc1coc(C)c1C(=O)CC1(O)C(=O)N(CCCC#N)c2ccccc21 (stereo not given)	0	0
CCc1ccc(OCC(=O)Nc2ccccc2C(N)=O)c(Br)c1	70.8	0
C[C@@H]1CN([C@H](C)CO)C(=O)c2cccc(NC(=O)Nc3ccc(C(F)(F)F)cc3)c2O[C@H]1CN(C)C	0	0
O=C(NCCN1CCOCC1)c1cc2cc(Br)ccc2oc1=O	0	0
COC(=O)c1ccccc1NC(=O)COc1ccc(C)cc1C	0	0
O=C(COc1ccccc1)NC(=S)Nc1cccc(NC(=O)c2ccccc2Cl)c1	0	0
O=S(=O)(N[C@@H]1CCCN(Cc2ccc(OCCO)cc2)C1)c1cccc(F)c1	-	+
COCC1=C2[C@@H](c3ccccc3)OB(O)C[C@@H]2n2c(=O)n(-c3ccccc3)c(=O)n2C1	-	0
Cc1cc(OCC(=O)Nc2ccccc2C(N)=O)c(C)cc1Br	0	0
SMILES	p53 PUMA act	ID4 SMM
C[C@@H]1CN([C@H](C)CO)C(=O)c2cccc(NC(=O)Nc3ccc(F)cc3)c2O[C@@H]1CN(C)Cc1ccc(C(=O)O)cc1	0	0
O=C(NCc1nc2ccccc2[nH]1)C1=C[C@H](c2ccccc2)C[C@H](OCCCCO)O1	-	0
CC(C)(O)/C=C/C(=O)[C@](C)(O)[C@H]1[C@H](O)C[C@@]2(C)[C@@H]3CC=C4[C@@H](C=C(O[C@@H]5O[C@H](CO)[C@@H](O)[C@H](O)[C@H]5O)C(=O)C4(C)C)[C@]3(C)C(=O)C[C@]12C	0	-
COc1cccc2cc(C(=O)NCc3ccccn3)c(=O)oc12	84	0
COc1cccc(OCCCCSc2ncccn2)c1	0	0
C[C@@H]1CN([C@@H](C)CO)C(=O)c2cc(NS(=O)(=O)c3cccs3)ccc2O[C@@H](C)CCCCO[C@@H]1CN(C)C	0	0
CC(=O)NCCNC(=O)c1cc2ccccc2oc1=O	0	0
C[C@@H]1CN([C@@H](C)CO)C(=O)CCCn2cc(nn2)CO[C@@H]1CN(C)S(=O)(=O)c1ccc(Cl)cc1	0	0
Cc1nc(S(=O)(=O)N[C@@H]2CCN(Cc3cccc(OCCO)c3)C2)cn1C	-	0
O=c1[nH]c(=S)c2c(n1N1CCOCC1)CCC2	0	+
COc1ccc(OCC(=O)Nc2ccc(-c3nc4cc(C)ccc4o3)cc2)cc1	0	0
Cc1ccc(NC(=O)COc2ccc(Br)cc2)cc1NC(=O)c1ccccc1	0	0
C[C@@H]1CN([C@H](C)CO)C(=O)c2cccc(NC(=O)c3ccno3)c2O[C@H]1CN(C)S(=O)(=O)c1cccs1	0	0
CCCCn1c(SCC(N)=O)nc2c1c(=O)n(C)c(=O)n2C	0	0
C[C@H](CO)N1C[C@H](C)[C@H](CN(C)CC2CC2)OCc2ccccc2-c2c(n(C)c3ccccc23)C1=O	-	0
O=C(CSc1nc2ccccc2s1)Nc1ccc2c(c1)OCCO2	0	0
COc1cccc(OCCSc2nc(N)cc(N)n2)c1	63.6	0
Cc1noc(C)c1S(=O)(=O)N(C)C[C@@H]1Oc2c(NC(=O)c3cnccn3)cccc2C(=O)N([C@H](C)CO)C[C@@H]1C	0	0

Screening data as filed in PubChem.
